High-throughput results (PubChem BioAssay)
KCNQ2 block: rat KCNQ2 potassium channel inhibitors, primary screen, cell-based, CHO-K1, FluxOR thallium flux, B-score | Potassium voltage-gated channel subfamily KQT member 2 (Rattus norvegicus), O88943 | 20 min; hits give low values | B-score at 10 µM | 310,000 tested, 1.1% active;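 active = fluorescence ratio B-score at most minus 3 library SDs, with starting brightness B-score within 2 library SDs, cut at about -5.5 in these data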
KCNQ2 enhance: potentiators of rat KCNQ2 potassium channel; Potassium voltage-gated channel subfamily KQT member 2 (Rattus norvegicus), O88943; 310,000 tested, 0.54% active; CHO-K1 KCNQ2, FluxOR thallium flux fluorescence; hits give high values; B-score at 10 µM; AID 2239, 2010;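 active = fluorescence ratio B-score at least 3 SD of library B-scores, with initial fluorescence B-score within 3 of them, cut at about 5.3 in these data; same plate scores as AID 2156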;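 note: B-score of peak minus minimum over baseline fluorescence ratio after K+ and Tl+ stimulus; positive B-score means potentiation of KCNQ2 with more thallium influx and brighter signal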
KCNQ2 block conf: rat KCNQ2 potassium channel inhibitors, confirmation, cell-based, thallium flux; 1,000 tested, 57% active; KCNQ2-expressing cells, inhibition; hits give low values; shares compounds with KCNQ2 block; activity change, negative = inhibition, % at 10 µM
KCNQ1 spec: human KCNQ1 channel inhibition, counter-screen for KCNQ2 inhibitor project, cell-based, FluxOR thallium flux; activity change, negative = inhibition, % at 10 µM; shares compounds with KCNQ2 block; KCNQ1-expressing cells, FluxOR thallium flux fluorescence; hits give low values; 1,000 tested, 15% active;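 active = activity change at least 3 SD of negative controls below their mean in both duplicate wells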;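 note: CHO cells stably transfected with KCNQ1 and depolarized by potassium stimulus; peak minus minimum fluorescence over baseline after thallium addition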
Target sequence (P51787 whole entry, looked up): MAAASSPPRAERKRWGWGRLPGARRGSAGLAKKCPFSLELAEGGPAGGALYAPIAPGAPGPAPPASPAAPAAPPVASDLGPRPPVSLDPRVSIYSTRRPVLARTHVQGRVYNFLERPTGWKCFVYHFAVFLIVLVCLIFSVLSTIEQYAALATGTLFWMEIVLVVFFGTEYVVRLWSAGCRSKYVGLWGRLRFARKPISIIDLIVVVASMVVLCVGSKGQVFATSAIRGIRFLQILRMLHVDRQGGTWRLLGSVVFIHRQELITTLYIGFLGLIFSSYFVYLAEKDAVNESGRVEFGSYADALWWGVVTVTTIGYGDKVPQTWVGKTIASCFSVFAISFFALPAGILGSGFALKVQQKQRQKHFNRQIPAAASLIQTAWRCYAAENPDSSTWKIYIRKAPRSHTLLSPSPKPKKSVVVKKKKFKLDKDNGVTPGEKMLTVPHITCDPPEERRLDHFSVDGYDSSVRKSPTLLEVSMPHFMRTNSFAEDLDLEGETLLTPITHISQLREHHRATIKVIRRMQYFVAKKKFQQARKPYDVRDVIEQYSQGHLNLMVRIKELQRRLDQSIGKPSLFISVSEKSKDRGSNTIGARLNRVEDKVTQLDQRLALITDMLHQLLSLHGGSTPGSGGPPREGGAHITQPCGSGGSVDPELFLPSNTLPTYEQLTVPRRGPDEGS
CHO parental ctr: thallium flux change in parental CHO cells, counter-screen for KCNQ2 inhibitor project | shares compounds with KCNQ2 block | hits give low values | activity change, % at 10 µM | 1,000 tested, 14% active | AID 493029, 2011
KCNQ2 inh confirm: rat KCNQ2 channel inhibitors, confirmation, cell-based, automated patch clamp, single concentration; shares compounds with KCNQ2 block; KCNQ2-expressing cells, automated patch clamp current; calls only at 10 µM; 550 tested, 49% active; AID 588531, 2011
Kir21 confirm: mouse Kir2.1 channel blockers, retest, confirmation, cell-based, FluxOR thallium flux, duplicate | Tl flux remaining, % of negative control (hits give low values), % at 10 µM | Kir2.1-expressing cells, FluxOR thallium flux fluorescence; hits give low values | shares compounds with KCNQ2 enhance | 2,300 tested, 41% active;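 active = Primary-screen hit whose thallium flux fell at least 3 control SD below untreated wells in both duplicates, with normal baseline fluorescence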
HEK293 Tl flux: alters thallium flux in parental HEK293 cells, Kir2.1 counter-screen; AID 2105; shares compounds with KCNQ2 enhance; FluxOR signal as % of negative control (100 = no effect), % at 10 µM; FluxOR thallium flux fluorescence; 0% = unstimulated blank wells; 2,300 tested, 19% active;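 active = dye signal at least 3 control SD above or below untreated wells in both duplicates, raw fluorescence within 3, either direction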;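 note: percent is based on the flux ratio of peak minus minimum fluorescence over baseline F0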
Numbers stand for hits; 0 = inactive; - = no result given; + = active, no number. The list is not random: actives were taken first. Their share in the collection is about 1.6%. Unless noted, the rule behind the calls is not given here.

SMILES	KCNQ2 block	KCNQ2 enhance	KCNQ2 block conf	KCNQ1 spec	CHO parental ctr	others
CC(=O)Nc1c2c(nn1-c1ccccc1)CSC2	0	0	-	-	-
CCOc1cc(C(c2c(C)[nH][nH]c2=O)c2c(C)[nH][nH]c2=O)ccc1OCc1ccc([N+](=O)[O-])cc1	0	-	-	-	-	Kir21 confirm=0;HEK293 Tl flux=0
COC(=O)C1=C(C)N(Cc2ccccc2)C(=S)N[C@H]1c1cccc(F)c1	0	-	-	-	-
CC(C)=CCc1cc([C@@H]2CC(=O)c3ccc(O)c(CC=C(C)C)c3O2)ccc1O	-9	0	0	0	0
CCCc1cc(C(=O)N/N=C/c2cccn2C)cs1	0	-	-	-	-
CC(=O)c1ccc(NC(=O)c2ccc3nc(-c4ccco4)c(-c4ccco4)nc3c2)cc1	0	-	-	-	-
CC(C)N(Cc1ccccc1)C(=O)CN1C(=O)COc2ccc(S(=O)(=O)N3CCCCCC3)cc21	0	-	-	-	-
CC(C)=CCc1c(O)ccc2c1OC(c1ccc(O)c(O)c1)CC2=O (centres undefined)	-8.7	0	0	0	0	Kir21 confirm=54%;HEK293 Tl flux=0
COc1cc(CN2CCN(CC3CC3)CC2CCO)cc(OC)c1 (centres undefined)	0	0	-	-	-
COc1ccc(Cl)cc1NC(=O)c1[nH]c(C)c(C(C)=O)c1C	0	0	-	-	-
C(=C\c1ccccc1)/CN1CCN(C(c2ccccc2)c2ccccc2)CC1	0	-	-	-	-
N=C(N)SCc1cn(-c2ccccc2)nc1-c1ccc(Br)cc1	-12	0	0	0	0	Kir21 confirm=13%;HEK293 Tl flux=56%
Cc1cc(=O)c2cc3nc(-c4cccnc4)oc3c(Br)c2o1	0	-	-	-	-
Cc1ccc(S(=O)(=O)NCCC(=O)N2CCCCCC2)cc1	0	0	-	-	-
COc1ccc(CNCCc2ccc(Cl)cc2)cc1OCc1ccccc1	-13	0	0	0	0	Kir21 confirm=14%;HEK293 Tl flux=0
CN1c2ccccc2C(C)(C)[C@]12C=Cc1cc(O)ccc1O2	-9.5	0	-34%	0	0	KCNQ2 inh confirm=0;Kir21 confirm=0;HEK293 Tl flux=0
CC1CC(C)C[N+](=C2C=C(N3CCCC3)CC(C)(C)C2)C1 (centres undefined)	0	-	-	-	-	Kir21 confirm=0;HEK293 Tl flux=0
O=C1CCC(C(=O)N2CCCCO2)CN1Cc1ccc(Cl)cc1 (centres undefined)	0	0	-	-	-
CCOC(=O)c1ccc(N2C=C(C(=O)OC)C(c3cccc(O)c3)C(C(=O)OC)=C2)cc1	0	0	-	-	-
NCCc1c(-c2ccccc2)n(-c2ccccc2)c2ccccc12	-7	0	0	0	0	Kir21 confirm=15%;HEK293 Tl flux=0
CCN(Cc1ccccc1)C(c1cccs1)c1nnnn1C1CCCCC1 (centres undefined)	-10	0	-34%	0	0	KCNQ2 inh confirm=0
COc1ccc(C(=O)N[C@H](C(=O)NCc2cccs2)C(C)C)cc1	0	-	-	-	-
CCOc1ccc(NC(=O)CN(C)C(=O)CCCn2c(=O)oc3ccccc32)cc1OCC	0	0	-	-	-
C/C(CC(=O)Nc1cccc(Cl)c1Cl)=N\NC(=O)c1ccccc1N	0	-	-	-	-
Cn1c(C(=O)N(Cc2ccccc2)Cc2ccccn2)cc2sccc21	-8.3	0	0	0	0
SMILES	KCNQ2 block	KCNQ2 enhance	KCNQ2 block conf	KCNQ1 spec	CHO parental ctr	others
Cc1cccc(N2CCN(C(=O)CNC(=O)c3cccc([N+](=O)[O-])c3)CC2)c1C	0	-	-	-	-	Kir21 confirm=0;HEK293 Tl flux=0
O=C(c1cc(-c2ccc(Cl)cc2)nc2ccccc12)N1CCOCC1	0	-	-	-	-
Cc1cc(C(=O)Nc2ccc(Br)cc2)cs1	0	0	-	-	-
COc1ccc(N(C)S(=O)(=O)c2cccc(C(=O)N(C)Cc3ccc(C)o3)c2)cc1	0	-	-	-	-
CCOC(=O)N1CCc2c(sc3c2c(=O)n(Cc2ccccc2)c(=O)n3Cc2ccc(C)cc2)C1	-7.7	0	0	0	0
Cc1ccc(C)[n+](CC(=O)c2ccc(-c3ccccc3)cc2)c1	0	0	-	-	-
N#Cc1c(NC2CCCCC2)nc(-c2ccco2)c2c1CCCC2	-7	0	-34%	0	0	KCNQ2 inh confirm=0
COCC(C)NC(=O)CSc1nc2ccccc2c(=O)n1CCc1ccc(S(N)(=O)=O)cc1 (centres undefined)	0	0	-	-	-
CSc1nnc(NC(=O)c2ccco2)s1	0	0	-	-	-
Cc1ccc(NC(=O)C(NC2CCCC2)c2ccccc2)cc1Cl (centres undefined)	-6.8	0	-36%	-39%	-36%	KCNQ2 inh confirm=0
COC(=O)[C@@H]1CC[C@H](C)[C@@H](c2ccc(C)cc2)N1C(=O)c1ccc(/C=N/OC[C@@H](O)COCc2ccco2)cc1	0	-	-	-	-
O=C(NCc1ccc2c(c1)OCO2)c1ccc(S(=O)(=O)N2CCOCC2)cc1	0	-	-	-	-
COc1cccc(NC(=O)C(NC2CCCC2)c2ccccc2)c1 (centres undefined)	0	-	-	-	-
O=C(CSc1nnc(CNC(=O)c2cccc(C(F)(F)F)c2)o1)NC1CCCCC1	0	-	-	-	-
O=C(Nc1cccc(-c2csc(Nc3ccccc3)n2)c1)c1ccccc1	-6.8	0	0	0	0
CN(Cc1ccccc1O)CC1CCCN(CCc2ccc(Cl)cc2)C1 (centres undefined)	-9	0	0	0	0	Kir21 confirm=23%;HEK293 Tl flux=0
CC1=Nc2ccccc2/C1=C/c1nc(-c2ccc(C)s2)oc1O	0	-	-	-	-
COc1ccc(C(=O)N2CCCC(CNC(=O)c3ccccc3Cl)C2)o1 (centres undefined)	0	-	-	-	-
COc1cccc(CNC(=O)Cc2ccc(S(=O)(=O)N3CCOCC3)s2)c1	0	0	-	-	-
Cn1c(NCc2c(O)ccc3ccccc23)nc2ccccc21	0	-	-	-	-
CCOC(=O)C(=CNc1ccc(Oc2cncc(Cl)c2)nc1)C(=O)OCC	0	0	-	-	-
COC(=O)c1ccc2c(c1)C(C)(C)C(/C=C/c1ccc(OC)c(OC)c1OC)=[N+]2C	-16	0	-70%	-66%	-60%	KCNQ2 inh confirm=0;Kir21 confirm=31%;HEK293 Tl flux=0
Cc1ccc(NC(=O)c2cccc(S(=O)(=O)N3CCN(c4ccc(F)cc4)CC3)c2)nc1	0	-	-	-	-
CNC[C@H](Cc1ccccc1)NC[C@@H](Cc1cccc2ccccc12)NCCc1ccc(C)cc1	-8.4	0	0	0	0	Kir21 confirm=14%;HEK293 Tl flux=0
CCCCCCCNC(=O)C1(CC2CC(c3cccc(Br)c3)=NO2)CCNCC1 (centres undefined)	-8.6	0	-42%	-43%	-45%	KCNQ2 inh confirm=+;Kir21 confirm=37%;HEK293 Tl flux=0
CN(C)N1C(N)=C(C#N)C(c2ccccc2F)C2=C1CC(C)(C)CC2=O (centres undefined)	0	0	-	-	-
